Potency and affinity values are given separately. Active and inactive are the calls of the source. No rule for the calls is given here.
biological target: Plasmodium falciparum protein kinase 6 (PK6, PF3D7_1337100) (UniProt Q8IDW1); experiment: PfPK6 kinase inhibitors, biochemical, TCAMS library (AID 1159586); details: recombinant PfPK6, Kinase-Glo ATP depletion luminescence
Sequence (Q8IDW1 1-305): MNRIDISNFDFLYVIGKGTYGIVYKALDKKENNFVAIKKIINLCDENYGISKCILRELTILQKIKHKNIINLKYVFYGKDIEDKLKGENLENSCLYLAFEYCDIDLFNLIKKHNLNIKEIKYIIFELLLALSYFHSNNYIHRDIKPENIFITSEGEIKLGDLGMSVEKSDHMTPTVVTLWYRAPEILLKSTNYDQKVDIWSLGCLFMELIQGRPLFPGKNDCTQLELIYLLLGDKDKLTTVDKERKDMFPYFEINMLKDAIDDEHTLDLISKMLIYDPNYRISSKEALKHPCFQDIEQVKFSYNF

outcome, inactive:
O=C(Nc1nc2cc(S(=O)(=O)NCCc3ccc(F)cc3)ccc2n1CCCn1ccnc1)c1ccc(Cl)cc1
Cc1[nH]c(C)c(C(F)(F)F)c(=O)c1-c1ccc(Oc2ccc(OC(F)(F)F)cc2)cc1
COc1ccc(CNCc2cccc(-c3cccc(-c4nc5c(C)cccc5[nH]4)c3)c2)cc1
CC(C)(C)c1ccc(C(=O)NC2CCC(CCN3CCc4ccc(S(C)(=O)=O)cc4CC3)CC2)cc1C(F)(F)F (centres undefined)
CCCCCCc1cc(Oc2c(I)cc(C[C@H](N)C(=O)O)cc2I)ccc1O
CN(C)Cc1cccc(-c2ccc3ccnc(N)c3c2)c1
CN1CCN(CCc2ccc3nc(-c4csc(Cc5cc(Cl)ccc5OCc5ccccc5)n4)[nH]c3c2)CC1
COc1ccc(C=NNc2ccnc3cc(F)c(C)cc23)c2ccccc12
Cc1nc(N)nc(N)c1OCc1cccc2c1ccc1ccccc12
Cc1nc(Nc2ccc(F)cc2)nc(N2CCc3cc(O)ccc3C2C)c1C (centres undefined)
CNc1ccc(CNCc2ccc(-c3ccc(-c4nc5ccc(C(F)(F)F)cc5[nH]4)s3)cc2)cc1
NCc1ccc(CNCc2cccc(-c3ccc(-c4nc5ccccc5[nH]4)cc3)c2)cc1
CCN(CC)Cc1ccc2c(=O)cc(CCc3cccc(F)c3F)n(CC(=O)N(Cc3ccc(-c4ccc(C(F)(F)F)cc4)cc3)C(C)C)c2c1
O=C(/C=C/c1ccc(Cl)c(Cl)c1)NCCCCCCN1CCN(C(=O)Nc2ccc(C(F)(F)F)cc2)CC1

From PubChem BioAssay
